Assay outcomes deposited in PubChem BioAssay by several laboratories.
Compounds with a hit are over-represented: about 2.4% of the library has one in this group of screens.
PERK inhibitor: inhibitors of human PERK kinase; CHO PERK-DD fusion, SEAP luminescence translation reporter; Q9NZJ5; inhibition, % at 5.6 µM; AID 1416; 220,000 compounds, 0.17% hits;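 active means inhibition above the mean inhibition of all tested compounds plus 3 SD, set separately per screening campaign, cut at about 2.9% in these data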;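 further: PERK kinase domain activated by AP20187 dimerizer at 100 nM; 0% = DMSO with dimerizer and 100% = rapamycin at 8.4 µM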
PABP FP inh: blocks human PABP binding to poly(A) RNA. 290,000 compounds, 1% hits. fluorescence polarization. P11940. inhibition, % at 35 µM;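 further: calls also rest on retests at 20 µM and on dose response follow-up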
PABP1 MLLE inh: inhibitors of microRNA-mediated deadenylation, human PABP1 MLLE binding; P11940; GST-MLLE / FITC-PAM2 fluorescence polarization; inhibition, % at 20 µM; 360,000 compounds, 0.36% hits; AID 588489; in the data active means inhibition above about 35%, passing the limit was not always enough;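 further: plate controls were DMSO wells with GST-MLLE for no effect and wells lacking GST-MLLE protein for full effect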
M18AAP inhibitor: PfM18AAP enzyme inhibition; 290,000 compounds, 1.2% hits; recombinant PfM18AAP, H-Glu-NHMec fluorogenic cleavage; AID 1822; inhibition, % at 7.35 µM;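 active means inhibition above the campaign mean inhibition over all tested compounds plus 3 SD, cut at about 28% in these data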;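 further: 0% = plate median of test compound wells and 100% = 2 mM ZnCl2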
eIF4E-4G inh: eIF4E/eIF4G interaction inhibition in translation initiation; TR-FRET eIF4E-eIF4GI(517-606) binding, 2 h; inhibition, % at 21.7 µM; 220,000 compounds, 0.37% hits;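 active means inhibition above about 30%, limit read from the data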;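 further: 0% = full FRET control wells and 100% = background wells lacking eIF4GI fragment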
eIF4H FP inh: inhibitors of RNA binding by human eIF4H | Q15056 | eIF4H fluorescence polarization binding assay | inhibition, % at 35 µM | 290,000 compounds, 0.94% hits;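 further: calls also rest on retests at 20 µM and on dose response follow-up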
* hit, by the source's call; u = inconclusive; x = no result shown; + = active, no number; [ ] = remark or other dose. Unless noted, how the calls were made is not given here.

SMILES	PERK inhibitor	PABP FP inh	PABP1 MLLE inh	M18AAP inhibitor	eIF4E-4G inh	eIF4H FP inh
O=C1NC(=O)C(Cc2ccccc2)(Cc2ccccc2)C(=O)N1Cc1ccccc1	x	x	-5	x	x	x
CN(C)c1ccc(C(=O)N/N=C/C23CC[C@@H](O)CC2(O)CC[C@@H]2[C@@H]3CCC3(C)C(C4=CC(=O)OC4)CCC23O)cc1 (stereo not given in full)	0	-2	-5	-2	-8	5
CCC(=O)C(CCN1CCOCC1)(c1ccccc1)c1ccccc1	x	x	-6	x	x	x
C(#CCN1CCOCC1)COC/C=C/c1ccccc1	0	1	-3	31*	4	5
CC[C@@]1(O)C(=O)OCc2c1cc1n(c2=O)Cc2cc3ccccc3nc2-1	6.0*	6	x	3	-1	-4
O=C1NC(=S)NC(=O)C1=Cc1ccc2c(c1)CCN2CCCCl	1	40*	-23	16	25	68*
CCOC(=O)c1c(NC(=O)c2c(N)n(CCCOC)c3nc4ccccc4nc23)sc2c1CCCC2	-1	71*	4	-10	7	u
O=c1[nH]c(=O)n(Cc2ccccc2)c(O)c1C=NCCCO	0	52*	-96	2	-13	54*
Oc1ccccc1/C=N/NP(=S)(c1ccccc1)c1ccccc1	-1	-3	-52	-2	0	6
Cn1c(O)c(C=NC2CCN(Cc3ccccc3)CC2)c(=O)[nH]c1=O	0	-11	-5	-8	80*	0
CCc1cccc(CC)c1NC(=S)N1CC2CC(C1)c1cccc(=O)n1C2 (stereo not given)	1	50	-4	-9	3	3
CC(=O)c1c(O)n(-c2cccc(Cl)c2)c(=O)[nH]c1=O (tested in a mixture with another compound)	1	60*	-57	4	-3	112*
C=CCn1c(O)c(C(C)=Nc2ccc(N(CC)CC)cc2)c(=O)[nH]c1=O	0	-4	-4	29*	-2	-2
COc1ccc(C(=O)N2CCC3(CC2)OCCO3)cc1	x	15	5	-15	x	-4
COc1cc(C=C2C(=O)NC(=O)NC2=O)ccc1OCc1ccc([N+](=O)[O-])cc1	0	32	4	1	-5	-3
CC[C@@H](O)C[C@H]1CCC[C@@]2(C[C@@H]3OC(=O)/C=C/[C@@](C)(O)[C@@H](O)[C@H](C)[C@@H](O)[C@H](OC4CCC(N(C)C)C(C)O4)[C@@H](O)[C@](C)(O)CCCCC/C=C/[C@@H]4CC(C)(C)O[C@@]4(O)C[C@H](O2)[C@H]3C)O1 (stereo not given in full)	x	x	-3	x	x	x
C=C1C(O)(c2ccccc2)C2CC[N+]1(C)CC2 (stereo not given)	0	57*	-127	-8	3	-8
CN[C@@H]1C[C@@H](c2ccc(Cl)c(Cl)c2)c2ccccc21	0	-9	x	6	99*	8
CN1C(=O)N(C)C(=O)C2(Cc3cc(NC(=O)c4ccc(F)cc4)ccc3N3CCCC32)C1=O (stereo not given)	x	23	-29	3	x	11
CN(C)[C@@H]1C(=O)C(C(N)=O)=C(O)[C@@]2(O)C(=O)C3=C(O)c4c(O)cccc4[C@@](C)(O)[C@H]3[C@H](O)[C@@H]12	0	1.5*	18	10	47*	87*
O=c1[nH]c(=O)n(-c2ccc(Br)cc2)c(O)c1C=NCCN1CCCCC1	1	-10	-33	-11	93*	-6
O=c1[nH]c(O)c(N=Nc2ccc([N+](=O)[O-])cc2)c(=O)[nH]1	1	4	-6	9	2	-3
COc1ccc(N2C(=O)/C(=C/C=C/c3ccccc3[N+](=O)[O-])C(=O)NC2=S)cc1	0	-11	x	-9	36*	36
O=C1CC(=O)N(c2cccc(C(F)(F)F)c2)C(=O)N1	x	-7	-20	2	x	6
CCC1(OC(=O)CN)C(=O)OCc2c1cc1n(c2=O)Cc2cc3ccccc3nc2-1 (stereo not given)	4.9*	-4	0	0	0	6
SMILES	PERK inhibitor	PABP FP inh	PABP1 MLLE inh	M18AAP inhibitor	eIF4E-4G inh	eIF4H FP inh
CN1CC[C@]23c4c5ccc(O)c4OC2[C@H](O)C=CC3[C@H]1C5 (stereo not given in full)	x	x	0	x	x	x
C=C1N2CCC(CC2)C1(O)c1ccc(C)cc1 (stereo not given)	1	-6	-9	-3	-1	-6
COC(=O)c1nc(-c2ccc3c(n2)C(=O)C(N)=C(OC)C3=O)c(N)c(-c2ccc(OC)c(OC)c2O)c1C	-1	-1	7	32*	-3	5
COc1cc2c(cc1OC)-c1c3c(cc4c1[C@@H](C2)N(C)CC4)OCO3	-1	-2	-33	8	6	16
CCS(=O)(=O)NC(C)c1nnc2n1-c1ccc(Br)cc1C(c1ccccc1Cl)=NC2 (stereo not given)	x	x	-1	x	x	x
CCOc1ccc(-n2c(O)c(C=NCCN3CCNCC3)c(=O)[nH]c2=O)cc1	0	60*	1	2	3	+
O=c1[nH]c(=S)[nH]c(O)c1/C=N/N1CCOCC1	-1	-3	18	10	0	9
COCCN1C(=O)NC(=O)/C(=C\c2ccc(F)cc2)C1=O	0	-2	12	-4	-2	20
CN(C)c1ccc(/C=C2\C(=O)NC(=O)N(CCc3ccc(F)cc3)C2=O)cc1	0	50*	-116	-6	3	111*
Fc1cccc(-c2ccc3c(c2)CNCc2cnnn2-3)c1	x	x	-18	x	x	x
NC(=O)c1ccc(C(=O)Nc2ccc([As](=O)(O)O)cc2)cc1	0	12	x	-4	90*	5
Cc1cccc(-n2c(/C=C/c3ccccn3)nc3ccccc3c2=O)c1	x	-6	-3	1	x	-5
CCC1(Cc2ccccc2)C(=O)NC(=S)N(C)C1=O (stereo not given)	x	x	14	x	x	x
O=P(NCc1ccccc1)(Oc1ccccc1)Oc1ccccc1	0	-6	6	1	0	1
CN(CC=CCN(C)P(=S)(N1CC1)N1CC1)P(=S)(N1CC1)N1CC1	x	x	2	x	x	x
Cc1ccc2nc(N3CCC(C(=O)N4CCC5(CC4)OCCO5)CC3)sc2c1	0	-6	-3	4	2	1
CC12CC[C@H]3[C@@H](CCC4(O)C[C@H](O)CCC34/C=N/NC(=O)c3ccccc3O)C1(O)CCC2C1=CC(=O)OC1 (stereo not given in full)	3.1*	4	8	4	14	1
COc1cccc(-n2c(/C=C/c3ccc(O)c(O)c3)nc3ccccc3c2=O)c1	0	8	-83	57*	3	14
O=C(NC1CCCCC1)Oc1cc2oc(=O)sc2cc1Cl	-2	5	32	31*	-1	2
COC(=O)C1=C(c2ccc(-c3ccccc3)c(F)c2)C[C@@H]2CC[C@H]1N2C(=O)NCCCOC(C)C	x	x	-6	x	x	x
COc1ccc2c3c1OC1C(O)C=CC4C(C2)[N+](C)(C)CCC341 (stereo not given)	x	98*	-32	1	x	48
C/C(=N\N1CCCCCC1)c1c(O)n(C2CCCCC2)c(=O)[nH]c1=O	-2	-9	1	-3	45*	5
COc1ccc(N2C(=O)/C(=C/c3cccs3)C(=O)NC2=S)cc1	1	-4	23	5	-7	-12
